Results from the OligoGym collection.

Molecular target: CDH19
Test: pooled miR-30 sensor sort-seq; sequence = guide strand
Conditions: shRNA
Further: reference of the scale not given here.

Sequence | sensor-assay potency score (higher = more potent)
TAACTTTTGCTCTAATACCGTA | -0.771
TTATCTATGATTGTAAAACTTG | -0.902
ATCAGTATTAGCTTCTTCGAGC | -1.26

Molecular target: CDH20
Test: as above
Conditions: shRNA

Sequence | sensor-assay potency score (higher = more potent)
TAGTATATTTCATCTCTGCATT | -0.967
TATCTGAATGAAGCTTGCCGAC | -1.28
TGATGATGAACTCTGACTCGGG | -0.216
TTTCTTGCTTTCAAAACTCAGG | -0.799
TTGAGTTGTTGGTCACATCTGG | 0.759
TGTAGTAGAAATGCTGACCATT | -0.339
TAGTATTCTTTGGCTTCTCTGT | -0.859
TTGGATAATCACTTCGTAGTAT | 0.305
TTCATCTCTGCATTGATGCCTT | -0.00989
TATCATTGACATCTGAGAGGGT | 0.944
TTGATTGTGACAGGAACACTTC | -0.452
TTCTTTGGCTTCTCTGTCCATG | -0.339

Molecular target: CDH24
Test: as above
Conditions: shRNA

Sequence | sensor-assay potency score (higher = more potent)
TTCGAGTCCGCAGCAGAGCAGG | -1.36
TAGAGAAGCAACGCTCCGGATC | -0.845
TGGATTGTCGTTGATGTCTTGC | -0.503
ATCCAGAACAGTGTACACCAGC | -0.986
TTCATCTCTGTCCAGGGCCCGG | -1.68
TTCCTCAATGACAAAGAACTGG | -0.774
TTGTCCTGGACAGTAAAGTTGG | -0.744
TAGGCTGGGTCAATGAGCGTGT | -0.193
TCGTTGACATCGCTGAGCGTGA | -0.691
TGCAAGTCTGTGCTGATGCTGA | -0.691
TTCTATGGGAACCAAGTAGGGG | -0.879
TCATCAATCACAAATACGGTGC | -0.0927

Molecular target: CDH2
Test: as above
Conditions: shRNA

Sequence | sensor-assay potency score (higher = more potent)
TTTCTCGATCAAGTCCAGCTGC | -0.018
TTGATTGTAAACATGTTGGGTG | 0.885
TATCTCTTACATCATCTTCTGG | -0.0628
TTGATGACAATGTCAATGGGGT | 0.314
TTTGTTTCAAAGTCGATTGGTT | 0.586
TTTGCTGCATATATCGATCTGG | 0.226
TAAGCTGAGCAAAATCACCATT | -0.593
TATTATCTCTTACATCATCTTC | -0.354
TTGACCACGGTGACTAACCCGT | -0.441
TTTATCTTTAAATTAAGCTGAG | -0.626
TTCAACTTCTGCTGACTCCTTC | 0.711
TTAACGTATACTGTTGCACTTT | -0.309
TTGTACTTGTCCAAAAACCAAG | -1.35
